Assay results published in PubChem BioAssay (NCI).
This is part of a sample that, as a whole, favours compounds with a hit. Of some 83,000 tested, about 20% had one in any assay.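 Assay: single dose, 48 h. Readout: percent growth (0 = no net growth; negative = cell death). Active: <10.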 Unmarked numbers belong to inactive results. Activity calls are given as the source filed them.

system: HL-60(TB) leukemia; assay: NCI-60 one-dose screen, 48 h (100 = growth as untreated, 0 = no growth, -100 = all killed); conditions: 10 µM unless noted

Compound	growth
CCOC(=O)c1cnn(CC(C)O)c1NC(=O)NCc1ccccc1C(F)(F)F (stereo not given)	58%
C=C(C)C1CCC(=C)C2CCC3(C)OC12/C=C(/COC(C)=O)CCC3O (stereo not given)	90.8%
COC(=O)CCCCCCCCC1(C)C=CC(C(C)O)=CC1 (stereo not given)	99.4%
O=C(NNc1ccccc1)c1ncc[nH]1	7.71% (active)
OC(c1cc(-c2ccc(Cl)cc2)nc2c(Cl)cccc12)C1CCCCN1 (stereo not given)	-67% (active)
NC1CCC(Nc2nc(NCc3ccc(-c4ccco4)nc3)c3ncn(C4CCCC4)c3n2)CC1 (stereo not given)	-33.3% (active)
C[C@@H]1CN(c2cnc(C(=O)Nc3cc(F)cc4cccnc34)cn2)C[C@H](C)N1	82.4%
CCOC(=O)c1cnc2c(cnn2CC)c1NN=C(C)C	74.4%
CC1(C)N=C(N)N=C(N)N1c1ccc(CCCCc2ccccc2)c(Cl)c1	-25.5% (active)
C=CC(=O)Nc1cccc(Nc2nc(Nc3ccc(N4CCN(C(C)=O)CC4)cc3OC)ncc2C(F)(F)F)c1	-25.2% (active)
COc1ccc(/C=C2/CN(CCC#N)C/C(=C\c3ccc(OC)cc3)C2=O)cc1	13.6%
C=CCOc1ccc2c(C)cc(=O)oc2c1	118%
CC1CCN(CCOc2ccc(CNc3ccc4nc(CCC5CCCCC5)[nH]c4c3)cc2)CC1	5.83% (active)
CCN(C(=O)CN1CCN(c2cc3c(cc2F)c(=O)c(C(=O)O)cn3C2CC2)CC1)c1nc(-c2ccc(OC)cc2)cs1	30.1%
O=C(Oc1ccc[nH]c1=O)c1cccc(Cl)c1	87.6%
COc1ccc(C2CC(c3cc(OC)c(OC)c(OC)c3)=NN2C(C)=O)cc1OCC(=O)Nc1nc2ccc(C(F)(F)F)cc2s1 (stereo not given)	79.1%
CCCCCc1c(C)[nH]c(/C=C2\N=C(c3ccc[nH]3)C=C2Oc2ccc(Cl)cc2)c1C	-40.3% [100 µM] (active)
COc1ccc(OC)c(NC2=C(SCCc3ccccc3)C(=O)c3ccccc3C2=O)c1	93.4%
C=CC1(C)C(O[Si](C)(C)C(C)(C)C)CC2C3OC(=O)NC31c1cccc3c1[C@H](C(=O)N3C)C2(C)C (stereo not given in full)	22.9%
COc1cc(-c2cc(C(=O)N3CCN(C(=O)c4ccccc4NCc4cccs4)CC3)nc3cc(-c4ccccc4)nn23)cc(OC)c1OC	82.7%
CC(O)(c1ccccc1)C(c1ccccc1)C1CCCCN1 (stereo not given)	78.9%
COC(=O)Nc1nc2ccc(C(=O)C3CC3)cc2[nH]1	-56.2% (active)
N#Cc1c(-c2ccco2)nc2c(c(-c3ccccc3)nn2-c2ccccc2)c1-c1ccc(O)cc1	22.9%
C[C@@H]1O[C@@H](O[C@H]2[C@@H](OC(=O)[C@]34CCC(C)(C)C[C@H]3C3=CC[C@@H]5[C@@]6(C)C[C@H](O)[C@H](O[C@@H]7O[C@H](CO)[C@@H](O)[C@H](O)[C@H]7O)[C@@](C)(CO)[C@@H]6CC[C@@]5(C)[C@]3(C)C[C@H]4O)OC[C@@H](O)[C@@H]2O)[C@H](O)[C@H](O[C@@H]2OC[C@@H](O)[C@H](O[C@@H]3OC[C@](O)(CO)[C@H]3O[C@@H]3OC[C@@H](O)[C@H](O)[C@H]3O)[C@H]2O)[C@H]1O[C@@H]1OC[C@](O)(CO)[C@H]1O	21.4%
Cc1ccc(S(=O)(=O)Oc2ccc3c4c(c(=O)oc3c2)CCCCC4)cc1	20.4%
